Source: PMC4336329 (PLoS ONE, 2015)
In all, about 310,000 compounds went through this assay and about 14,000 (4.5%) showed an effect of 50% or more. The effect is printed as a negative number. Only a selection was taken, and strong results are over-represented in it overall.

These compounds were tested against human ether-à-go-go-related gene (hERG) potassium channel (human, UniProt Q12809) (assay: primary screen, population patch clamp on CHO cells stably expressing hERG; higher = less effect of the substance).
Chain of human ether-à-go-go-related gene (hERG) potassium channel (Q12809 whole entry, looked up): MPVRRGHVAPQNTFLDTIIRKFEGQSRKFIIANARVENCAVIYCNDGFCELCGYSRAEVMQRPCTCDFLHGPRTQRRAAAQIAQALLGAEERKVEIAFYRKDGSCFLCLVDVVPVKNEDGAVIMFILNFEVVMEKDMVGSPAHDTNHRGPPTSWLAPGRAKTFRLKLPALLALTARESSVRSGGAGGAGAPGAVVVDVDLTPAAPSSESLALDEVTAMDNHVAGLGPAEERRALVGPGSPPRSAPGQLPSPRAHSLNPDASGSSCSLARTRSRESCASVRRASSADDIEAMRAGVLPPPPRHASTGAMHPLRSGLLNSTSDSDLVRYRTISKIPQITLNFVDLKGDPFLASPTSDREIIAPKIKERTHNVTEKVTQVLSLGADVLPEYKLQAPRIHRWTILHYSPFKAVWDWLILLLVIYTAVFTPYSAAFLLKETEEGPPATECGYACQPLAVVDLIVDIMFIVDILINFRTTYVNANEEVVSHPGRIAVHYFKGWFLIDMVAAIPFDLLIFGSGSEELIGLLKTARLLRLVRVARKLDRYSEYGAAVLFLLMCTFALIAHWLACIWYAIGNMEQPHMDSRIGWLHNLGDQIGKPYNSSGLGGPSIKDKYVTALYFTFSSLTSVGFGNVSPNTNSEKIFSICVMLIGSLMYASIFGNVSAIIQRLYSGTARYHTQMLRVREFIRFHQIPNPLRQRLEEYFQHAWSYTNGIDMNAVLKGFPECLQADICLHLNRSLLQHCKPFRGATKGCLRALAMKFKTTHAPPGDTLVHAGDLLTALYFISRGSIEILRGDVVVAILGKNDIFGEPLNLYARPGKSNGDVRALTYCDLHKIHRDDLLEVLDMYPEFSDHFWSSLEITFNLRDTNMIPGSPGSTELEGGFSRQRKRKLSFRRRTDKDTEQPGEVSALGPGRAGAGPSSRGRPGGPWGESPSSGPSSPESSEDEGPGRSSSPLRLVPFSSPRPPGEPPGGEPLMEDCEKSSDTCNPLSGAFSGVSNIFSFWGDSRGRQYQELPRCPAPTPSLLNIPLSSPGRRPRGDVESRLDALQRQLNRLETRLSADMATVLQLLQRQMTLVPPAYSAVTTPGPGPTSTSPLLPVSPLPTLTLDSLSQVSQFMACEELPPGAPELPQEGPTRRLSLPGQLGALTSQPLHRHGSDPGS
Description: Briefly, Chinese hamster ovary (CHO) cells stably expressing the hERG channel were dislodged from tissue culture flasks and dispensed into PPC plates. […] During the recording, background leak currents were estimated by a 100 ms step to -80 mV from an initial holding potential of -70 mV and subtracted from the subsequent current measurement. The campaign was conducted in two phases using slight differences in recording protocol. In the first phase, the initial voltage pulse used a 100 ms step to -30 mV from a holding potential of -70 mV, a 2 s conditioning step to +25 mV, and a 2 s test step to -30 mV. During the second phase of the screen, the potential during the conditioning step was raised to +45 mV. In both phases of the campaign, a secondary voltage pulse was applied using the same parameters as the second phase initial pulse. The initial and secondary pulses were applied in the absence of compound, and upon application of 1 μM and 10 μM test concentrations. […]
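Also: peak tail current of the secondary pulse compared with the same well before compound.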

Structure (SMILES) | hERG current change (%, negative = inhibition) at 10uM [%]
O=C(CN1CCC(C(=O)c2ccc(F)cc2)CC1)NCc1ccccc1F | -39.6
O=C(O)C(=O)O.O=C(c1cccc(F)c1)N1CCN(Cc2c[nH]c3ccccc23)CC1 | -9.05
Cc1onc(-c2ccccc2Cl)c1C(=O)Nc1cccc(-c2cn3cccnc3n2)c1 | -24.8
COc1ccc(N=Cc2c(O)[nH]c3ccccc23)cc1 | 0.417
CC(C)(C)NC(=O)COC(=O)CCC(=O)c1ccc(F)cc1 | 12
COc1ccccc1CNC(=O)Cn1cnnn1 | 14.5
COc1ccc(C(=O)N2CCC(CCC(=O)Nc3cccc(C)c3)CC2)cc1 | -68.3
O=C(CN(C(=O)CCC(=O)Nc1ccccn1)c1ccc2c(c1)OCCO2)NCCc1ccccc1 | 2.29
CCN(CC)S(=O)(=O)c1ccc2c(c1)nc(CCC(=O)OCC(=O)Nc1c(F)cccc1F)n2C | -34.6
Cc1ccc(C2=NN(CC(=O)NCCN(C)C)C(=O)CC2)cc1 | -44.9
Cl.N#Cc1ccc(OCC(=O)N2CCN(Cc3ccc4c(c3)OCO4)CC2)cc1 | -68.1
Cc1ccc(C2=NS(=O)(=O)N(C)C(C(=O)NCc3ccccc3)=C2)cc1 | -0.52
COC(=O)CC1SCCNC1=O (stereo not drawn) | 9.08
O=C(c1oc(=O)c2ccccc2c1-c1ccccc1)N1CCOCC1 | -24.6
N#Cc1c(NC(=O)CSc2nc(-c3ccco3)cc(C(F)(F)F)n2)sc2c1CCCC2 | 12.3
COc1ccc(Cl)cc1NC(=O)COC(=O)CCCC1=NS(=O)(=O)c2ccccc2N1 | 21.4
Cc1ccccc1OCC(=O)OCC(=O)Nc1cc(C(F)(F)F)ccc1N1CCOCC1 | 12.9
CN(C)CCCn1c2c(c(SCC(=O)Nc3cccc4ccccc34)nc1=O)CCCC2 | -45.6
CCCOc1ccc(C(=O)Nc2c[nH]c(=O)[nH]c2=O)cc1 | -6.41
CCOCCn1c(C(C)O)nc2ccccc21 (stereo not drawn) | 11.7
c1ccc2c(CNc3ccc(CNc4ncn[nH]4)cc3)cccc2c1 | 1.99
CCOC(=O)N1CCN(C(=O)c2cnn3c(C(F)F)cc(-c4ccc(C)cc4)nc23)CC1 | -0.653
CC(=O)N1CCN(c2ccc([N+](=O)[O-])cc2C=C2C(=O)NC(=O)NC2=O)CC1 | -56.6

Structure (SMILES) | hERG current change (%, negative = inhibition) at 10uM [%]
O=C(c1ccc(Cl)cc1)N1CCN(S(=O)(=O)/C=C/c2ccccc2)CC1 | -54.8
O=C(OCC(=O)N(Cc1ccccc1)Cc1ccccc1)c1ccccc1NCCO | -15.4
O=C(NCc1ccco1)NC12CC3CC(CC(C3)C1)C2 | 14.5
Cc1ccc(-c2cc(C(F)(F)F)n3ncc(C(=O)N4CCCCC4c4cccnc4)c3n2)cc1 (stereo not drawn) | 4.63
CCCC(=O)N1CCN(Cc2nc3cc([N+](=O)[O-])ccc3n2C)CC1 | -36.8
CN1CCN(C2=Nc3cc(F)ccc3Cc3ccccc32)CC1 | -35.7
c1cnc(N2CCSCC2)nc1 | 0.773
Cc1ccc(-n2c(-c3ccccc3)c[n+]3c2CCc2ccccc2-3)c(C)c1.[Br-] | -93
c1csc(C2Nc3cccc4cccc(c34)N2)c1 | -17.2
Cc1ccccc1CN1CCNCC1.Cl | 14
CCC1C(=O)NCCN1C(=O)c1ccc2nc(Cc3cccc(Cl)c3)oc2c1 (stereo not drawn) | -18.6
CCOC(=O)c1c(C)n(-c2ccc(OC)cc2)c2ccc(O)c(CN(C)C)c12.Cl | -74.2
Cc1[nH]c2ccc(OC(F)(F)F)cc2c1CCNCc1ccc(Cl)cc1.O=C(O)C(=O)O | -34.5
COc1ccc(CN2C(=O)CCC2(C)C(=O)NC2CCCCCC2)cc1 (stereo not drawn) | -13.8
CN(C)CCNC(=O)Cn1ccc2cc(S(=O)(=O)N3CCCCCC3)ccc21 | -25.4
Clc1ccc(C(c2nnnn2C2CCCC2)N2CCN(Cc3ccncc3)CC2)cc1 (stereo not drawn) | -71.7
COc1ccc(C)cc1NC(=O)c1sc2ncn(CC(=O)N3CCCCC3)c(=O)c2c1C | 9.03
Cn1c(=O)c(C(=O)COC(=O)c2cc(C3CC3)nc3ccccc23)c(N)n(Cc2ccccc2)c1=O | 13.8
CCc1cccc2c(C(=O)C(NCCCOC)c3ccccc3)c[nH]c12 (stereo not drawn) | 2.05
Cn1c(Sc2ccc(C(=O)O)cc2[N+](=O)[O-])nnc1-c1ccccc1 | -6.68
CC(=O)c1ccccc1OCc1ccc(C(=O)c2ccccc2)cc1 | -51.7
COc1cccc(NC(=O)Nc2ccccc2C(N)=O)c1 | 1.99
